# In the supplement of paper PMC10338343:
# ± gives the standard deviation. Over roughly 6,200 sequences, “pre-steady-state target cleavage rate” has its median near 0.29; the highest 2% begin near 2. Many of the other results were omitted from the sample, so the highest values are more common in it than they were.
# System: MIWI (PIWIL1) piRISC loaded with piRNA #1 (30 nt)
# Assay: pre-steady-state target cleavage rate (min^-1); MIWI and MILI are mouse PIWI proteins and EfPiwi is from a freshwater sponge; tags in brackets are library labels; higher = faster piRNA-guided slicing of the target
# Conditions: guide: piRNA #1 5'p-UGAGGUAGUAGGUUGUAUAGUAUCCAGAGG; auxiliary factor: 500 nM mouse GTSF1
# Procedure: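 Cleave-'n-Seq: a library of target RNAs (target site embedded in constant flanks, ACAGCATTCCGCGTTAGTGATATCCG... 5' flank; DNA-blocked outside the site) at 0.1 nM was incubated with 1 nM active mouse MILI or MIWI piRISC (synthetic 5'-monophosphorylated piRNA guide) with or without 500 nM mouse GTSF1 at 33 °C for 1 min to 16 h. Uncleaved targets were sequenced and normalised to non-target controls, and the pooled three trials were fitted to a burst-and-steady-state model to give the pre-steady-state cleavage rate (min^-1; k3 is constrained to at most 1e-4). Sequence is the target site only; target names encode pairing extent (gX:gY) and contiguous / 1-mismatch / 2-mismatch / bulge geometry. Fits with R² ≤ 0 are excluded.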
row,Sequence,pre-steady-state target cleavage rate
1,GCUCUGUGAUACUAUACAACCUACUACCUCA,1.81 ± 0.11
2,GGUCUGGAAACUAUUCAACCUACUACCUCA,1.58 ± 0.096
3,GCUCUGGCUACUAUACAACCUACUACCUCA,1.93 ± 0.099
4,GGUCUGGAUACAAUACAACCUAGUACCUCA,0.562 ± 0.054
5,CCCUCUGGAUACUAUACAACCUACUACCUCA,2.25 ± 0.12
6,CCUCAGGAUACUAUUCAACCUACUACCUCA,2.22 ± 0.14
7,GGAGUGGAUUCAAUACAACCUACUACCUCA,1.02 ± 0.071
8,GGUCAGGAUACUAUUCAACCUACUACCUCA,1.79 ± 0.1
9,GGACUGGAUAUUAUACAACCUACUACCUCA,1.62 ± 0.11
10,GGUCAGGAAACUAUACAACCUACUACCUCA,1.77 ± 0.12
11,GGAGACCAUACUAUACAACCUACUACUUCA,2.14 ± 0.14
12,GGAGUGGAUACUUUACAACCUACUACCUCA,1.53 ± 0.086
13,GGACAGGAUACUAAACAACCUACUACCUCA,1.64 ± 0.11
14,GGUCUGAGAUACUAUACAACCUACUACCUCA,1.89 ± 0.11
15,GCUCUGGAUACUAUCAACCUACUACCUCA,1.78 ± 0.12
16,CCUCUCGAUACUAUACAACCUACUACCACA,2.21 ± 0.12
17,GGACUGGAUACUAUACAACGUUCUACCUCA,0.107 ± 0.014
18,GGUCUGGAUACUAUACAACCUACUACCUCCA,2.06 ± 0.12
19,CCUCUGGAUACUAUACAACCUACUAUCUCA,1.09 ± 0.076
20,GGAGACCAUUCUAUACAACCUACAACCUCA,0.667 ± 0.075
21,GGAGACCUUACUAUACAACCUACCACCUCA,0.847 ± 0.06
22,CCUCUGGAUACUAUACAACCUACUACUCA,1.76 ± 0.15
23,GGUCUGGAUACUAUAGAACCUACUACCACA,0.0228 ± 0.0058

row,Sequence,pre-steady-state target cleavage rate
1,GGACAGGUUACUAUACAACCUACUACCUCA,1.9 ± 0.14
2,GGAGUGGUUUCUAUACAACCUACUACCUCA,1.32 ± 0.081
3,GGAGUGGAUACUAUACCAACCUACUACCUCA,0.0192 ± 0.0054
4,GGAGACGAUUCAAUACAACCUACUACCUCA,0.502 ± 0.063
5,GGAGACCAUACUUUACAACCUACUACCUCA,1.3 ± 0.087
6,GCUCUGGAUACUAUACAACCUACUUACCUCA,2.1 ± 0.13
7,CCUCUGAUACUAUACAACCUACUACCUCA,2.11 ± 0.12
8,GGACUGGAUUCUAUACAACCUACUAGCUCA,0.118 ± 0.022
9,GCUCUGGAUACUAAUACAACCUACUACCUCA,1.49 ± 0.09
10,GGACUCGAUACUAUACAACCUACUACCACA,0.579 ± 0.063
11,CCUCUGGUUACUUUACAACCUACUACCUCA,2.24 ± 0.16
12,GGUCUCGAUUCUAUACAACCUACUACCUCA,1.74 ± 0.1
13,GGAGUGAUACUAUACAACCUACUACCUCA,1.77 ± 0.11
14,CCUCUGGAUACUAUACAACCUACUACCUAA,1.9 ± 0.1
15,CCUCUGCAUACUAUACAACCUACAACCUCA,1.7 ± 0.12
16,GGACUGGAUACUAUACAACCUAGAACCUCA,0.0154 ± 0.004
17,CCUCUGGCUACUAUACAACCUACUACCUCA,2.25 ± 0.11
18,CCUCAGGUUACUAUACAACCUACUACCUCA,2.5 ± 0.16
19,GGAGUGGAUACUAUCAACCUACUACCUCA,1.58 ± 0.11
20,CCUGACGAUACUAUACAACCUACUACCUCA,2.06 ± 0.12
21,CCUCCGGAUACUAUACAACCUACUACCUCA,2.08 ± 0.14
22,GCUCUCCUUACUAUACAACCUACUACCUCA,1.85 ± 0.12
23,GCAUCUGGAUACUAUACAACCUACUACCUCA,1.82 ± 0.087

row,Sequence,pre-steady-state target cleavage rate
1,GGUCUGGUUACUUUACAACCUACUACCUCA,1.69 ± 0.13
2,CCUCUGGAUACUAUACAACCUACCUACCUCA,1.8 ± 0.11
3,GGAGACCUAUCUAUACAACCUACUAGCUCA,0.517 ± 0.046
4,GGUCUGGAUACUAUUCAACCUACAACCUCA,0.28 ± 0.033
5,GGAGACGAUACUAUACUAGCUACUACCUCA,0.579 ± 0.048
6,GCUCAGGAUACAAUACAACCUACUACCUCA,1.9 ± 0.12
7,GGAGACCUAUCUAUACAACCUUCUACCACA,0.136 ± 0.015
8,GGAGUUGAUACUAUACAACCUACUACCUCA,1.97 ± 0.13
9,GCACUGGAUACUAUACAACCUACUACCUCA,1.81 ± 0.093
10,CCUCACGAUACUAUACAACCUACUACCUCA,2.1 ± 0.12
11,GGACCUGGAUACUAUACAACCUACUACCUCA,1.96 ± 0.14
12,GGAGUGGAUACUAUAGAACCUACUACCUCA,1.34 ± 0.076
13,GGUCCUGGAUACUAUACAACCUACUACCUCA,1.97 ± 0.099
14,GCUCUGCAUACUAUACAACCUACAACCUCA,1.37 ± 0.12
15,CCUCAGCAUACUAUACAACCUACUACCUCA,2.12 ± 0.13
16,GGAGACGAUACUAUACAUGCUACUACCUCA,0.755 ± 0.037
17,GGAGACCUAUCUUUACAACCUACUACCACA,0.129 ± 0.03
18,GGACUGGAUACGAUACAACCUACUACCUCA,1.64 ± 0.1
19,GGAGACCAUACUAUACAUCCUAGUACCUCA,0.343 ± 0.029
20,GGAGACCUUACAAUAGAACCUACUACCUCA,0.167 ± 0.022
21,GGUCUGGAUACUAUACUACCUACAACCUCA,0.456 ± 0.054
22,GGAGACGAUACUAUAGAACCUACUACCUCA,1.14 ± 0.066
23,GGUGUGGAUACUAUACAACCUUCUACCUCA,0.734 ± 0.033

row,Sequence,pre-steady-state target cleavage rate
1,GGAGUGGUUACUAUACAACGUACUACCUCA,0.386 ± 0.027
2,GGUCUGGAUAGUAUACAACCUACUACCUGA,0.248 ± 0.041
3,GGACUGGAUUCUAUACAACCUACUACCUCA,1.63 ± 0.11
4,GCUGUGCAUACUAUACAACCUACUACCUCA,1.91 ± 0.12
5,GGAGUGCAUACUAUACAACCUACUACCUGA,0.513 ± 0.077
6,CCUCUGGAUACUAUUCAACCUACUAGCUCA,1.37 ± 0.12
7,GGAGACCUAUGUAUACCACCUACUACCUCA,0.0149 ± 0.0026
8,GGUCAGGAUACUAUACAUCCUACUACCUCA,1.54 ± 0.079
9,GGUCACGAUACUAUACAACCUACUACCUCA,1.89 ± 0.12
10,GGUCUGGAUUCUAAACAACCUACUACCUCA,1.23 ± 0.071
11,GGUCUCGAUACUAUUCAACCUACUACCUCA,1.86 ± 0.12
12,CCUCUGCAUACUAUACAACCUACUACCUCA,2.01 ± 0.12
13,GCUCUGGUUACUAUUCAACCUACUACCUCA,1.88 ± 0.12
14,GCUCUGGAUACUAUACAACCUAUUACCUCA,1.88 ± 0.13
15,GGAGAGGAUACGUAUACAACCUACUACCUCA,0.484 ± 0.047
16,GGAGACCUAACUAUACAACCUACUACCCCA,0.867 ± 0.099
17,GGUCGUGGAUACUAUACAACCUACUACCUCA,1.72 ± 0.093
18,CCUCUGGAUAGUAUACAACCUACUUCCUCA,0.21 ± 0.034
19,GGAGAGGAUACUUUAGAACCUACUACCUCA,0.919 ± 0.051
20,GGAGAAGAUACUAUACAACCUACUACCUCA,2.04 ± 0.11
21,CCUGCUGGAUACUAUACAACCUACUACCUCA,2.06 ± 0.12
22,CUUCUGGAUACUAUACAACCUACUACCUCA,1.99 ± 0.11
23,GGACAGGAUACUAUUCAACCUACUACCUCA,1.69 ± 0.11
